High-throughput results as filed in PubChem.
PTK2B oligo ant: antagonists of Pyk2 self-association, primary screen, Q293 cells, FERM NanoBiT luminescence, HTS; 99,000 tested, 0.83% active; Protein-tyrosine kinase 2-beta (Homo sapiens), Q14289; z-score (the deposit names both 25 µM and 10 µM); AID 1347419, 2020; active compounds read low;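 active = Z-score of -3 or lower, scaled per plate to the spread of control and sample wells; inactive = z-score above -3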;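 note: negative z-score means lost luminescence so less FERM oligomerization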
Target sequence (Q14289 whole entry, looked up): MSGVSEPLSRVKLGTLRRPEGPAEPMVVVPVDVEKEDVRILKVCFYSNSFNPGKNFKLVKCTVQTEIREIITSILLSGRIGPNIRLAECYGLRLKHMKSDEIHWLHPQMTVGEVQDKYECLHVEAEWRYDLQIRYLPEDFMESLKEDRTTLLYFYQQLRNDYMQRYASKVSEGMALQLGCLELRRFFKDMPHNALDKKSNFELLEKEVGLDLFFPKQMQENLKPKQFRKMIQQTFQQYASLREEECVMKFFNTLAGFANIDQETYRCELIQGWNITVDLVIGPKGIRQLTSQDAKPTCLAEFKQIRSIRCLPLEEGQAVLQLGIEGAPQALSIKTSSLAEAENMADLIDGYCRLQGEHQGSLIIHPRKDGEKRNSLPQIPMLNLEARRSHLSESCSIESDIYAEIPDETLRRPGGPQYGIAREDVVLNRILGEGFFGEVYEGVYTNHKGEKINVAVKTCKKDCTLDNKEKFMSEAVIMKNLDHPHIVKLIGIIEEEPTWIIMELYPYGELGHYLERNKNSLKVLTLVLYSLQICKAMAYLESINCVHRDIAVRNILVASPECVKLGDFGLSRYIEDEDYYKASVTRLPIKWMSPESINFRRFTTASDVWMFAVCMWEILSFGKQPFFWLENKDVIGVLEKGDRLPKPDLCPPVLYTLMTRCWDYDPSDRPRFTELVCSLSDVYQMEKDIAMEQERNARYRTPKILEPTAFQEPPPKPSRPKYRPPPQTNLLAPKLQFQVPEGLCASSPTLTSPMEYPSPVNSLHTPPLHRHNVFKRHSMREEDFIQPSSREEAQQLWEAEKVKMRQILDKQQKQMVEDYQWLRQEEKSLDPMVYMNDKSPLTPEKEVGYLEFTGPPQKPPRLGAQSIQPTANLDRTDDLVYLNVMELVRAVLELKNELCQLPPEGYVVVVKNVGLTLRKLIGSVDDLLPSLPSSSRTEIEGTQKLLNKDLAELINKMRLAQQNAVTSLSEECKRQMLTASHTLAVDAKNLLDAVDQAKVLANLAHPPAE
Cav32 inh: Cav3.2 calcium influx blockers – cell-based, Fluo-4 calcium fluorescence, FDSS, MLSMR library, primary screen | Cav3.2-expressing cells; active compounds read low | Voltage-dependent T-type calcium channel subunit alpha-1H (Homo sapiens), O95180 | B-score at 10 µM | 100,000 tested, 4% active | AID 449739, 2010;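 active = single-dose well whose peak fluorescence ratio is a statistical outlier from its plate by either plate-standardised score or position-corrected B-score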
CYP2C9 act: human CYP2C9 activators, primary screen, biochemical, luminescence | recombinant CYP2C9, luciferin-H conversion; active compounds read high; factor 1 = untreated enzyme, 0 = blocked | 96,000 tested, 1.4% active | Cytochrome P450 2C9 (Homo sapiens), P11712 | AID 1024, 2008 | activation factor at 5 µM;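 active = activation factor of 2 or more for CYP2C9 at a 5 µM dose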
CYP2C19 act: human CYP2C19 activators, primary screen, biochemical, luminescence. activation factor at 5 µM. recombinant CYP2C19, luciferin-H EGE luminescence; active compounds read high; 0 = fully inhibited enzyme, 1 = untreated enzyme. 96,000 tested, under 10 active. AID 1025, 2008. Cytochrome P450 2C19 (Homo sapiens), P33261;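 active = activation factor of at least 2 at 5 µM in the primary screen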
CYP2C9 inh: blockers of cytochrome P450 2C9 activity – biochemical, luminescence, ADME assay, primary screen; P11712; CYP2C9 Supersomes, luciferin-H conversion; inhibition, % at 5 µM; 96,000 tested, 20% active; AID 777, 2007;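 active = blocking of liver enzyme CYP2C9 beyond about 50% at 5 µM, limit read from the data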
CYP2C19 inhib: blockers of cytochrome P450 2C19 activity – biochemical, luminescence, ADME assay, primary screen. 96,000 tested, 21% active. CYP2C19 Supersomes, luciferin-H EGE luminescence, 30 min. AID 778, 2007. inhibition, % at 5 µM. P33261;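 active = CYP2C19 inhibition above a set limit at 5 µM in the primary screen, cut at about 50% in these data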
Numbers stand for hits; – = inactive; · = not tested or not shown. An excerpt weighted towards active compounds, which were near 27% of everything screened.

SMILES	PTK2B oligo ant	Cav32 inh	CYP2C9 act	CYP2C19 act	CYP2C9 inh	CYP2C19 inhib
COc1ccc(OCC(=O)Nc2ccc(C)cc2)cc1	–	–	–	–	52	82
COc1ccc(-c2cc(C(=O)Nc3cc(OC)cc(C(=O)Nc4cccc(C(F)(F)F)c4)c3)[nH]n2)cc1	·	–	·	·	·	·
CC(=O)c1ccc(NC(=O)c2ccn[nH]2)cc1	–	–	–	–	69	–
CC(C)(C)NS(=O)(=O)c1ccc(NS(=O)(=O)Cc2ccccc2)cc1	–	–	–	–	81.2	71.8
CCCCOC(=O)n1c(=O)oc2cc(S(=O)(=O)N3CCCCC3)ccc21	-3.1	-4.81	–	–	–	–
CC(C)CCNC(=O)NC(=O)CSc1nnc(COc2ccccc2Cl)o1	–	-4.8	–	–	53	–
CCc1c(C#N)c(SCCC(=O)Nc2cccc(OC)c2)nc2c1C(=O)CC(C)(C)C2	–	–	–	–	98	98
CCc1nnc(NC(=O)CSc2nnc(C)n2CC2CCCO2)s1 (centres undefined)	–	–	–	–	–	–
COc1ccc2[nH]c(C)c(C(=O)CN3CCc4cc(OC)c(OC)cc4C3)c2c1	–	–	–	–	–	–
CCOC(=O)Cc1c(C)nc2c(-c3ccc(Cl)cc3)c[nH]n2c1=O	–	·	–	–	67	–
Cn1c(=O)[nH]c(=O)c2[nH]c(CN3CCN(Cc4ccccc4)CC3)nc21	·	–	·	·	·	·
CCOc1cc(/C=N/n2cnnc2)cc(Br)c1O	–	–	–	–	–	–
CCCc1cc(=O)[nH]c(SCc2cccnc2)n1	–	–	·	·	·	·
CCn1nnnc1SCC(=O)Nc1ccc(OCc2ccccc2)cc1	–	–	·	·	·	·
CC(=O)Nc1ccc(C(=O)OCc2ccc(Cl)cc2)cc1	–	–	–	–	75.3	63.1
CC(=O)c1cccc(NS(=O)(=O)c2cc(OCC(N)=O)c(C)cc2Cl)c1	–	–	–	–	–	–
CCOc1ccc(OCC)c(NC(=O)C2CCCN(S(=O)(=O)c3c(C)n[nH]c3C)C2)c1 (centres undefined)	·	–	–	–	63.5	–
CSc1ncc(Cl)c(C(=O)Nc2sc3c(c2C(=O)NCc2ccco2)CCCC3)n1	·	–	–	–	–	–
COc1cc(S(=O)(=O)Nc2c(C)cc(C)cc2C)ccc1Cl	–	–	–	–	–	–
Cn1c(=O)[nH]c(=O)c2c1nc(N1CCN(Cc3ccccc3)CC1)n2CCCc1ccccc1	–	–	–	–	–	87.6
COc1ccc(C(=O)/C=C(/C)N(C)C)cc1	–	–	–	–	–	–
C=C(C)CSc1nnc(-c2cc(OC)c(OC)c(OC)c2)n1N	–	–	–	–	–	–
Fc1ccc(CN2CCN(c3ncccn3)CC2)cc1	–	–	–	–	–	57
Cc1cc(C)nc(SCC(=O)Nc2cc(C)on2)n1	–	–	–	–	–	–
CCOC(=O)c1c(C)[nH]c(C(=O)OC/C(O)=C(\C#N)c2nc3ccccc3[nH]2)c1C	–	–	–	–	81.4	58.1
SMILES	PTK2B oligo ant	Cav32 inh	CYP2C9 act	CYP2C19 act	CYP2C9 inh	CYP2C19 inhib
COc1ccccc1CNC(=O)[C@@H]1CCCN1C(=O)C1CCN(S(=O)(=O)c2ccc(C)cc2)CC1	–	–	–	–	–	–
COc1cc(/C=N/n2cnnc2)ccc1OC(=O)c1cccnc1	–	–	–	–	–	–
O=C(Nc1ccc(N2CCN(C(=O)c3ccccc3)CC2)c(Cl)c1)c1ccco1	–	–	–	–	62	–
Cc1ccc(S(=O)(=O)N2CCCC(C(=O)N(Cc3cccs3)C3CC3)C2)cc1 (centres undefined)	–	–	–	–	–	98.9
COc1ccc(C)cc1NC(=O)CN1CCN(C/C=C/c2ccccc2)CC1	–	–	–	–	66.6	87.5
CCOc1ccccc1N1CCN(C(=O)Nc2ccc(F)c(Cl)c2)CC1	–	-4.06	–	–	–	–
O=S1(=O)c2ccccc2C(CCO)N1Cc1ccccc1 (centres undefined)	·	–	·	·	·	·
Cc1cc(C)cc(N(CC(=O)Nc2cccc(C)n2)S(=O)(=O)c2c(C)noc2C)c1	·	–	·	·	·	·
COc1ccc(N2CCN(C(=O)COc3ccc(Cl)cc3Cl)CC2)cc1	–	·	–	–	–	–
Cn1nnnc1SCCNCc1cccnc1	–	–	–	–	–	–
